Data as given in PubChem BioAssay (NCI).
The panel holds about 83,000 compounds, 20% with a hit somewhere; the sample as a whole holds those more often.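 A percent growth of 40 corresponds to 60% growth inhibition; 0 means no net growth; -100 means all cells died. Active threshold: below 10.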 A number with no mark means an inactive call. The source made the active and inactive calls.

system: MALME-3M melanoma; assay: NCI-60 one-dose screen, 48 h (100 = growth as untreated, 0 = no growth, -100 = all killed); settings: 10 µM unless noted

Point of comparison: `C/C(=C(/c1ccc(Cl)cc1)c1ccc(OCCN2CCCC2)cc1)c1ccc(Cl)cc1`, growth 81.5%. Against it:
- O=C1c2cccc3cccc(c23)C(=O)N1N1C(=O)c2cccc3c(N4CCOCC4)ccc(c23)C1=O — lower, 78.8%
- CCO/C=N/C1=C(C#N)C(c2ccc(OC)cc2)c2sc3c(F)cccc3c2O1 (stereo not given) — lower, 60%
- O=C(c1ccc(-c2nc(CSc3nc4ccccc4s3)no2)cc1)N1CCSCC1 — lower, 66.3%
- CC[C@]12C=CCN3CC[C@@]4(c5cc(NC(=O)CCC(=O)OCc6cn(Cc7ccc(F)cc7)nn6)c(OC)cc5N(C)[C@H]4[C@@](O)(C(=O)OC)[C@@H]1OC(C)=O)[C@@H]32 — higher, 99.5%
- C=C(C)[C@@H]1CC[C@]2(C(=O)O)CC[C@]3(C)[C@H](CC[C@@H]4[C@@]5(C)C[C@@H](Cc6cn(CCO[C@@H]7O[C@H](COC(C)=O)[C@H](OC(C)=O)[C@H](OC(C)=O)[C@H]7OC(C)=O)nn6)[C@H](O)C(C)(C)[C@@H]5CC[C@]43C)[C@@H]12 — lower, 77.7%
- C=CCn1c(SCC(=O)Nc2ccc(C(=O)/C=C/c3ccc(Cl)cc3)cc2)nnc1-c1cc(-c2ccc(S(N)(=O)=O)cc2)nc2ccccc12 — higher, 93.3%
- CCOC(=O)C1=NN(c2ccccc2)C(=O)/C1=C\N1C(=O)CC(=O)NC1=S — higher, 97.6%
- CC12CCC3c4ccccc4CCC3(CO1)C2 (stereo not given) — higher, 95.1%
- O=C1CC(N2C(=O)/C(=C/C(Cl)=C\c3ccc([N+](=O)[O-])cc3)SC2=S)C(=O)N1c1ccc(Cl)cc1 (stereo not given) — lower, 22.9%
- CC1(C)c2[nH]c3ccccc3c2C[C@]2(C)[C@H]3CC=C4[C@@H]5C[C@@](C)(C(N)=O)CC[C@]5(C)CC[C@@]4(C)[C@]3(C)CC[C@@H]12 — lower, 68%
- CCCCCOc1ccc(C(=O)/C(Br)=C/C(=O)O)cc1 — higher, 130%
- CC(C)N1CCN(Cc2ccc3c(NNC(=O)c4ccccc4)nc4cc(F)ccc4n23)CC1 — lower, 25%
- Cc1cccc(N2CCN(CC(O)COc3ccc(Cl)cc3)CC2)c1 (stereo not given) — higher, 146%
- CCOC(=O)c1c(C)nc2c(c1N)CC(=O)N2Cc1cc(F)cc(Cl)c1 — higher, 108%
- C[C@@H]1CCC[C@H]1CC(N)C(=O)O (stereo not given in full) — higher, 149%
- O=C1Nc2ccc(I)cc2C1=O — higher, 110%
- CN1CCN(c2ccc(NC(=O)c3nc4ccc5[nH]ncc5c4c4c3CCCC4)cc2C(F)(F)F)CC1 — lower, 33.1%
- COc1ccccc1NC(=O)Cn1cc(CN2CCN(c3ccnc4cc(Cl)ccc34)CC2)nn1 — higher, 106%
- N=C(N)c1ccc(-c2ccc(-c3ccc(F)cc3)o2)o1 — lower, 41.6%
- CN1C(=O)/C(=C/c2ccc(C(=O)Nc3ncc(Cc4ccc(Cl)cc4)s3)cc2)SC1=S — lower, 50.9%
- CCCCCC(=O)OCC(=O)O[C@@H]1C[C@]2(C(C)C)O[C@@]1(C)[C@@H]1CC[C@@H](C)[C@H]1[C@@H]2OC(=O)/C=C/c1ccccc1 — lower, 49.8%
- CC(=O)N(N=Nc1ccccc1)c1cccc2ccccc12 — higher, 128%
- COc1ccc(/C=C2\C(=O)N=C3N2NC(c2cc(Br)ccc2O)C=C(C)N3c2ccccc2)cc1 (stereo not given) — higher, 92.2%
- Brc1ccc2[nH]cc(-c3nonc3-c3c[nH]c4ccccc34)c2c1 — lower, 56.8%
- COc1cccc(NC(=O)Cn2cc(CN3CCN(c4ccnc5cc(Cl)ccc45)CC3)nn2)c1 — higher, 95.6%
- CCOc1ccc(NC(=O)CSc2oc(-c3ccccc3)nc2S(=O)(=O)c2ccc(F)cc2)cc1 — lower, 78.3%
- O=C1Nc2ccc(Br)cc2/C1=N/c1n[nH]c(=S)s1 — higher, 107%
- COc1ccc(C(=O)C2C(c3ccc(OC)cc3)CN(C)C23C(=O)Nc2ccccc23)cc1 (stereo not given) — higher, 92.7%
- Cc1noc(C)c1C(=O)OCc1coc2ccccc2c1=O — lower, 51.4%
- C[C@]12CC[C@@H]3c4ccc(O)c([N+](=O)[O-])c4CC[C@H]3[C@@H]1CCC2=O — higher, 98.5%
- COc1cccc([C@H]2c3[nH]c4ccccc4c3C[C@H]3C(=O)N(CCCCCCC(=O)NO)CC(=O)N23)c1 — lower, 24.3%
- CO/N=C(/C)c1ccc(NC(=O)CSc2nnc(-c3ccncc3)n2-c2ccccc2)cc1 — lower, 32.2%

In the case of `Cc1ccc(CNc2ccc(Cl)cc2NCc2ccc(C)c(O)c2)cc1O`, the growth is reported as -3.38% (active).
For `O=CC1(C2(C=O)c3ccccc3-c3ccccc32)c2ccccc2-c2ccccc21`, the growth was -71.8% (active).
For `CN(C)C1CCN(Cc2ccc(NC(=O)c3cncc(C#Cc4cnc(N)c5ncccc45)c3)cc2C(F)(F)F)CC1`, the growth was -63.1% (active).
`COc1ccc(C/C(C)=C(/c2ccc(OCCN3CCCCC3)cc2)c2ccc(OC(=O)NCc3ccccc3)cc2)cc1` was tested, and the growth was -87.3% (active).
For `C=C1C(=O)O[C@H]2[C@H]1CC/C(COC(=O)CSCCSCC(=O)OC/C1=C/CC[C@@]3(C)O[C@H]3[C@H]3OC(=O)C(=C)[C@@H]3CC1)=C\CC[C@@]1(C)O[C@@H]21`, the growth was -8.71% (active).

For `N#Cc1cccc(NC(=O)c2oc3ccccc3c2-c2cnn(-c3ccccc3)c2)c1`, the growth was 101% [50 µM].

For `CC(C)(C)[Si](C)(C)O[C@H]1C(=O)C=CN2CC=C[C@@H]12`, the growth was 106% [100 µM].
